Results published in PubChem BioAssay (NCATS).
Inconclusive results are not listed. Entries that show only a call come without a potency. The source made the active and inactive calls. Calls come from the whole dose curve; as a rule, active = well fitted inhibition curve with a large enough effect; inconclusive = small, poorly fitted or top-dose-only effect; inactive = no such curve, though single readings can be large or run the other way.

Test: S16 Schwann cell PMP22 intronic element firefly luciferase assay (AID 624032); note: nearly all actives have a fitted effect of over 30% in size
Details: S16 rat Schwann cells, PMP22 element FLuc, 24 h; series mostly up to 57.5 µM
Excerpt: Charcot-Marie-Tooth-Association [CMTA]
National Center for Advancing Translational Sciences [NCATS]
Charcot-Marie-Tooth (CMT) disease was first characterized by Jean-Martin Charcot and Pierre Marie in France and, independently, by Howard Henry Tooth in England in 1886. CMT is one of the most common inherited neurological diseases, affecting approximately 1 in 2,500 Americans. […] The most prevalent type of CMT is known as CMT1A and caused by a duplication of the PMP22 gene which leads to over-expression of this protein. PMP22 is a glycosylated intrinsic membrane protein accounting for 2-5% of the myelin protein content, and its over-expression results in demyelination and subsequently axonal loss.
A pair of cellular transcription-based assays was developed in the S16 rat Schwann cell lines (Hai, M., et al., 2002) stably transfected with orthogonal reporters - firefly luciferase (Fluc) and beta-lactamase (beta-Lac) - whose expression is driven by an intronic regulatory element of the PMP22 gene (Jones, E.A., et al., 2011) to recapitulate endogenous expression of PMP22. The current assay employs Fluc to report on PMP22 expression. A comprehensive library of approved drugs, the NCGC Pharmaceutical Collection (Huang, R., et al., 2011), was screened in the cross-validating platform of the orthogonal reporter assays to identify drug modulators inhibitory towards PMP22 expression.
A set of counter-screens was devised to address non-specific activity of the library. An ATP-dependent CellTiter-Glo assay (developed by Promega Corp) was utilized to control cell viability. In addition, biochemical Fluc enzyme assay was performed to assess direct inhibition of the Fluc enzymatic activity.
Hai, M., Muja, N., DeVries, G.H., Quarles, R.H. and Patel, P.I. Comparative analysis of Schwann cell lines as model systems for myelin gene transcription studies. J Neurosci Res, 2002. 69(4): pp 497-508
Huang, R., Southall, N., Wang, Y., Yasgar A., Shinn P., Jadhav, A. , Nguyen, D.-T. and Austin, C.P., The NCGC pharmaceutical collection: a comprehensive resource of clinically approved drugs enabling repurposing and chemical genomics. Sci Transl Med, 2011. 3(80): p. 80ps16.
S16 Schwann cell PMP22 intronic element firefly luciferase assay
The FLuc-expressing S16 cells were seeded in white solid 1536-well plates at between 500-750 cells/4uL in DMEM medium containing 10% FBS, w/o phenol red. After overnight incubation at 37 degree Celsius/5% C02, 23 nL of compounds or DMSO were delivered to each well using a pin tool, followed by 24h-incubation at 37 degree Celsius/5% C02. Then 4 uL ONE-Glo luminescent substrate mix (Promega) was added to each well. Luminescence was measured on a ViewLux plate reader (Perkin Elmer). The % activity was determined by normalizing to the average readings of PTC124 (a positive control) - treated cells relative to DMSO-treated cells (0% Activity). The concentration-effect curves were then classified based on curve quality (r2), response magnitude and degree of measured activity.
Potency is the fitted concentration of half-maximal effect.

Row | SMILES | Potency
1 | CCOC(=O)C1=C[C@]2(CC)CCCN3CCc4c(n1c1ccccc41)[C@@H]32 | inactive
2 | O=c1n(CCCN2CCN(c3cccc(Cl)c3)CC2)nc2ccccn12 | inactive
3 | CC(C)NCC(O)COc1ccc(COCCOC(C)C)cc1 (centres undefined) | inactive
4 | Clc1ccc(Nc2nnc(Cc3ccncc3)c3ccccc23)cc1 | 20.3 µM (active)
5 | NCCCC(N)(C(=O)O)C(F)F (centres undefined) | inactive
6 | Nc1ccc(S(=O)(=O)Nc2ccnn2-c2ccccc2)cc1 | inactive
7 | CC(c1cc2ccccc2s1)N(O)C(N)=O (centres undefined) | inactive
8 | CCCCNc1cc(C(=O)O)cc(S(N)(=O)=O)c1Oc1ccccc1 | inactive
9 | NC(N)=NC(=O)c1nc(Cl)c(N)nc1N | inactive
10 | O=c1[nH]cnc2[nH]ncc12 | inactive
11 | C#Cc1cccc(Nc2ncnc3cc(OCCOC)c(OCCOC)cc23)c1 | inactive
12 | CC(C[N+](C)(C)C)OC(N)=O (centres undefined) | inactive
13 | CC(C)C[C@H](NC(=O)[C@@H](O)[C@H](N)Cc1ccccc1)C(=O)O | inactive
14 | CCCC(CCC)C(=O)O | inactive
15 | O=C1CCC(N2C(=O)c3ccccc3C2=O)C(=O)N1 (centres undefined) | inactive
16 | Cc1cn[nH]c1 | inactive
17 | COc1ccc2nc(S(=O)Cc3ncc(C)c(OC)c3C)[nH]c2c1 (centres undefined) | inactive
18 | N[C@@H]1CONC1=O | inactive
19 | NNCCc1ccccc1 | inactive
20 | CN1CCN(CCCN2c3ccccc3Sc3ccc(C(F)(F)F)cc32)CC1 | inactive

Row | SMILES | Potency
21 | Cc1ccccc1C(OCCN(C)C)c1ccccc1 (centres undefined) | inactive
22 | Cc1cc2c(C(C)C)c(O)c(O)c(C=O)c2c(O)c1-c1c(C)cc2c(C(C)C)c(O)c(O)c(C=O)c2c1O | inactive
23 | NC[C@H](O)c1ccc(O)c(O)c1 | 9.07 µM (active)
24 | O=NN(CCCl)C(=O)NCCCl | inactive
25 | CC(=O)Oc1ccccc1C(=O)O | inactive
26 | Nc1nc2ccc(OC(F)(F)F)cc2s1 | inactive
27 | Cc1c(C)c2c(c(C)c1O)CCC(C)(COc1ccc(CC3SC(=O)NC3=O)cc1)O2 (centres undefined) | 10.2 µM (active)
28 | OC(CN1CCC(Cc2ccc(F)cc2)CC1)c1ccc(Cl)cc1 (centres undefined) | inactive
29 | Nc1nc2c(ncn2COCCO)c(=O)[nH]1 | inactive
30 | Oc1ccc(C2CNCCc3c2cc(O)c(O)c3Cl)cc1 (centres undefined) | inactive
31 | N=c1nc(N2CCCCC2)cc(N)n1O | inactive
32 | NS(=O)(=O)c1cc2c(cc1Cl)NC=NS2(=O)=O | inactive
33 | Cc1oncc1C(=O)Nc1ccc(C(F)(F)F)cc1 | inactive
34 | CCc1ccc(CCOc2ccc(CC3SC(=O)NC3=O)cc2)nc1 (centres undefined) | inactive
35 | NCCc1ccc(O)c(O)c1 | 8.09 µM (active)
36 | Clc1cccc(Cl)c1NC1=NCCN1 | inactive
37 | NC(=O)c1cnccn1 | inactive
38 | Cc1ccc(N(CC2=NCCN2)c2cccc(O)c2)cc1 | inactive
39 | N#Cc1ccc(C(c2ccc(C#N)cc2)n2cncn2)cc1 | inactive
